Experimental data from the supplement of paper PMC8728848.
Only a selection was taken, and the strongest signals are over-represented in it overall.

Experiments:
Assay in all cases: glycan array binding signal (z-score within array); higher = stronger binding
Conditions in all cases: glycan notation: IUPAC condensed, linker removed
[1] = target: Gal(b1-4)GlcNAc(b1-3)Gal(b1-4)[Fuc(a1-3)]GlcNAc(b1-3)Gal(b1-4)[Fuc(a1-3)]GlcNAc
In short: (§1)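 Columns mapping to the same glycan were averaged after glycan names were converted to IUPAC-condensed notation. The data come from 3228 arrays in the Consortium for Functional Glycomics database, limited to those with an available protein sequence. Binding is reported as a within-array Z-score averaged across arrays of one protein sequence and across linkers.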

[2] = target: Gal(b1-4)GlcNAc(b1-3)[Fuc(a1-3)GlcNAc(b1-6)]Gal(b1-4)Glc
In short: as §1

[3] = target: Gal3S(b1-4)GlcNAc
In short: as §1

[4] = target: GalNAc(a1-3)GalNAc(b1-3)Gal(a1-4)Gal(b1-4)Glc
In short: as §1

[5] = target: GalNAc(b1-3)Gal(a1-4)Gal(b1-4)GlcNAc
In short: as §1

[6] = target: GlcNAc(b1-2)Man(a1-3)[GlcNAc(b1-4)][GlcNAc(b1-2)Man(a1-6)]Man(b1-4)GlcNAc(b1-4)[Fuc(a1-6)]GlcNAc
In short: as §1

[7] = target: GlcNAc(b1-2)[GlcNAc(b1-4)]Man(a1-3)[GlcNAc(b1-4)][GlcNAc(b1-2)Man(a1-6)]Man(b1-4)GlcNAc(b1-4)GlcNAc
In short: as §1

[8] = target: GlcNAc(b1-3)Gal(b1-4)GlcNAc(b1-3)[GlcNAc(b1-3)Gal(b1-4)GlcNAc(b1-3)]GalNAc
In short: as §1

[9] = target: GlcNAc(b1-3)GalNAc
In short: as §1

[10] = target: GlcNAc(b1-4)GlcNAc(b1-4)GlcNAc(b1-4)GlcNAc(b1-4)GlcNAc
In short: as §1

[11] = target: Man(a1-3)[Man(a1-6)]Man
In short: as §1

[12] = target: Neu5Ac(a2-3)Gal
In short: as §1

[13] = target: Neu5Ac(a2-3)Gal(b1-3)GalNAc(b1-3)Gal(a1-4)Gal(b1-4)Glc
In short: as §1

[14] = target: Neu5Ac(a2-3)Gal(b1-3)GlcNAc(b1-2)Man(a1-3)[GlcNAc(b1-4)][Neu5Ac(a2-3)Gal(b1-3)GlcNAc(b1-2)Man(a1-6)]Man(b1-4)GlcNAc(b1-4)GlcNAc
In short: as §1

[15] = target: Neu5Ac(a2-3)Gal(b1-3)[Fuc(a1-4)]GlcNAc
In short: as §1

[16] = target: Neu5Ac(a2-3)Gal(b1-4)GlcNAc(b1-3)Gal(b1-4)GlcNAc
In short: as §1

[17] = target: Neu5Ac(a2-3)Gal(b1-4)GlcNAc(b1-3)Gal(b1-4)GlcNAc(b1-3)Gal(b1-4)GlcNAc
In short: as §1

[18] = target: Neu5Ac(a2-3)Gal(b1-4)GlcNAc(b1-3)Gal(b1-4)GlcNAc(b1-3)GalNAc
In short: as §1

[19] = target: Neu5Ac(a2-3)Gal(b1-4)[Fuc(a1-3)]GlcNAc(b1-6)[Neu5Ac(a2-3)Gal(b1-3)]GalNAc
In short: as §1

[20] = target: Neu5Ac(a2-6)Gal(b1-4)Glc
In short: as §1

[21] = target: Neu5Ac(a2-6)Gal(b1-4)GlcNAc(b1-2)Man(a1-3)[GlcNAc(b1-4)][Neu5Ac(a2-6)Gal(b1-4)GlcNAc(b1-2)Man(a1-6)]Man(b1-4)GlcNAc(b1-4)GlcNAc
In short: as §1

[22] = target: Neu5Ac(a2-6)Gal(b1-4)GlcNAc(b1-2)Man(a1-3)[Man(a1-6)]Man(b1-4)GlcNAc(b1-4)GlcNAc
In short: as §1

[23] = target: Neu5Ac(a2-6)Gal(b1-4)GlcNAc(b1-6)[Gal(b1-3)]GalNAc
In short: as §1

[24] = target: Neu5Ac(a2-8)Neu5Ac(a2-3)Gal(b1-3)GalNAc(b1-4)[Neu5Ac(a2-3)]Gal(b1-4)Glc
In short: as §1

[25] = target: Neu5Ac(a2-8)Neu5Ac(a2-3)Gal(b1-4)GlcNAc
In short: as §1

[26] = target: Neu5Gc(a2-3)Gal(b1-4)GlcNAc
In short: as §1

[27] = target: Neu5Gc(a2-3)Gal(b1-4)GlcNAc(b1-3)Gal(b1-4)GlcNAc(b1-2)Man(a1-3)[Neu5Gc(a2-3)Gal(b1-4)GlcNAc(b1-3)Gal(b1-4)GlcNAc(b1-2)Man(a1-6)]Man(b1-4)GlcNAc(b1-4)GlcNAc
In short: as §1

[28] = target: Neu5Gc(b2-6)Gal(b1-4)GlcNAc
In short: as §1

B1: PX9961V-pdi-562-26-562 (Parabacteroides distasonis) (protein)
chain: EIFSEITTDNYYQNSNNIYAALVNNYAKAFSTGWSDARYFLQEVTADQLMIPTRGKHGYNGGEYVRLHEHKWTVEENFVYNGWAAPFQGIALCNNTLSDFENLDFSTFKLTEETKNEYIAELRALRVWNYMFLIDFFRHVPIVTDIEEVKAQSTPLEVFNFMESELLAILPDLPKNRGVSRFDQAGVASILVRLYLNAEKWIGISKYDECEQMAQAILDGKYGEYSIDPDYRGPFRSGINGYRSKENIMEFAIKKNYFEASWLYNMWMHYQDRYSLDNDWQGWNGGNLAPSRDLYGNLYQDKLGMPFEKFPDGDIRKKAFRVISNDGDYEGFFLMGTQYKFDYEKGYGFTDEVITGTEEYNGKPLVYVDQVGRFSEGETGLAKGSHVIYGEENTGYRLIKFPWLPQSKDLFQMNSIPEIRLAEIYYSLAECKYRSGDKIGAARLLDVVRKRYYKAEDWSKFSYESNISKLTDDEFVDELGREFIGERHRRIDLIRWNRFSEGAWWDKTPDATNQDVFPIPYRALNANPLLKQTTAGF
glycan array binding signal (z-score) [1]: -0.412
glycan array binding signal (z-score) [2]: -0.429
glycan array binding signal (z-score) [3]: -0.447
glycan array binding signal (z-score) [4]: -0.432
glycan array binding signal (z-score) [5]: -0.339
glycan array binding signal (z-score) [6]: -0.145
glycan array binding signal (z-score) [7]: -0.324
glycan array binding signal (z-score) [8]: -0.471
glycan array binding signal (z-score) [9]: -0.21
glycan array binding signal (z-score) [10]: 0.049
glycan array binding signal (z-score) [11]: -0.443
glycan array binding signal (z-score) [12]: -0.711
glycan array binding signal (z-score) [13]: -0.516
glycan array binding signal (z-score) [14]: 0.213
glycan array binding signal (z-score) [15]: -0.598
glycan array binding signal (z-score) [16]: -0.53
glycan array binding signal (z-score) [17]: -0.516
glycan array binding signal (z-score) [18]: -0.319
glycan array binding signal (z-score) [19]: 2.66
glycan array binding signal (z-score) [20]: -0.644
glycan array binding signal (z-score) [21]: -0.373
glycan array binding signal (z-score) [22]: -0.231
glycan array binding signal (z-score) [23]: -0.27
glycan array binding signal (z-score) [24]: -0.606
glycan array binding signal (z-score) [25]: -0.574
glycan array binding signal (z-score) [26]: 0.017
glycan array binding signal (z-score) [27]: -0.054
glycan array binding signal (z-score) [28]: -0.322
